# Bioassay records deposited in PubChem by National Center for Advancing Translational Sciences (NCATS).
# Sampled rows, rich in hits. Any-hit rate of the full collection: about 3%.
# Sm TGR block = blocks Schistosoma mansoni thioredoxin glutathione reductase. Q962Y6. purified TGR, DTNB reduction, TNB absorbance 405 nm. Potency, µM (highest dose often 114 µM), inactives show at the top dose activity change, negative = inhibition, most hits filed as inhibitors. hit rate 3% among 360,000; active means well fitted inhibition curve with a large enough effect; inconclusive means small, poorly fitted or top-dose-only effect; inactive means no such curve, though single readings can be large or run the other way; further: potency means the concentration at half of the fitted maximal effect; on the % scale 0 is the no-effect control and ±100 the full control effect; nearly all actives have a fitted effect of over 60% in size
#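 First, TGR (20 nM dispensed) and NADPH were mixed with compound. Second, a 15 min room-temperature incubation followed. Third, further NADPH and then DTNB were added to start the reaction. Finally, TNB absorbance was monitored kinetically.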
# SARS PLpro yeast-1 = blocks SARS-CoV papain-like protease in a yeast assay; AID 485353; hit rate 0.19% among 330,000; Potency, µM (titrated, usually from 32.9 µM), without a hit: at the top dose activity, positive = growth rescue, hits mostly activators; S. cerevisiae expressing SARS-CoV PLpro, growth rescue; calls by dose curve; further: potency means the concentration at half of the fitted maximal effect; 0% is about no effect; nearly all actives have a fitted effect of over 55% in size
# SARS PLpro yeast-2 = Validates SARS-CoV PLpro inhibitor hits in yeast; shares compounds with SARS PLpro yeast-1; yeast expressing SARS-CoV PLpro, growth phenotype rescue; calls only; hit rate 19% among 1,000; call rule not given here
# * marks the source's active call; other numbers are inactive results; i = inactive; ? = inconclusive; · = not tested or not shown; + = active, no number; [ ] = remark or other dose.
SMILES,Sm TGR block,SARS PLpro yeast-1,others
COc1cccc(/C=N/NC(=O)c2nc(-c3ccccc3)cc(-c3ccccc3)n2)c1O,-6.2%,11.2µM*,SARS PLpro yeast-2=+
CC(=O)N/C(=C/c1ccccc1)C(=O)NC(Cc1ccccc1)C(=O)O (centres undefined),3.9%,?,SARS PLpro yeast-2=i
COc1ccc(C(=O)CSc2ccc(-c3ccccc3)nn2)cc1,-7.2%,-15.4%,
COc1cc(Cl)c(C)cc1NC(=O)CCc1c(C)nc2c3cccnc3nn2c1C,-13.8%,·,
Cc1nnc(SCC(=O)NNC(=O)C(C)C)[nH]c1=O,1.2%,22.4µM*,SARS PLpro yeast-2=i
Cc1cc(C)nc(SCc2ccc(C(=O)N/N=C/c3cccc(O)c3O)cc2)n1,-15.9%,3.16µM*,SARS PLpro yeast-2=+
COc1ccc(CNc2ncnc3c2nc2n3CCCC2)cc1,-0.3%,·,
CC1CN(C(=O)Cn2c(C(F)(F)F)nc3ccccc32)CC(C)O1 (centres undefined),-16.2%,?,SARS PLpro yeast-2=i
CCC(CO)Oc1cc(NCc2ccccc2)c2ncn(C(C)C)c2c1 (centres undefined),·,7.6%,
O=C(CN1CC(c2ccccc2)CC1=O)N/N=C/c1cc(Br)ccc1O (centres undefined),0.9%,10µM*,SARS PLpro yeast-2=+
Cc1cccc(C2NC(c3cccc(C)c3)C([N+](=O)[O-])C(C)(C)C2[N+](=O)[O-])c1 (centres undefined),-1.9%,?,SARS PLpro yeast-2=i
COC(=O)Cc1c(C)nc2nc(-c3ccc(Cl)cc3)[nH]n2c1=O,-7.4%,?,SARS PLpro yeast-2=i
O=C(N/N=C/c1c(O)n(-c2ccccc2Cl)c(=O)c2ccccc12)C1COc2ccccc2O1 (centres undefined),?,11.2µM*,SARS PLpro yeast-2=+
CCCOc1ccc(CNC(=O)c2ccc(C)c(-n3c(C)nc4cccnc43)c2)cc1,-5.6%,·,
CC1(C)Cc2c(C#N)c(NCc3ccco3)nc(-c3ccco3)c2CO1,7.94µM*,?,SARS PLpro yeast-2=i
CCCCCCC(=O)Nc1ccc2nc3c(=O)n(C)c(=O)n(C)c3nc2c1C,0.2%,·,
COc1cccc(/C=N/NC(=O)c2c(C)nc3ccc(Br)cn23)c1O,-9.8%,?,SARS PLpro yeast-2=i
CC1(O)c2ccccc2C(=O)N1Cc1ccccc1 (centres undefined),0.8%,-6.6%,
O=C(Cn1nnc(-c2ccccc2F)n1)Nc1ccc2c(c1)OCO2,6.3%[11.4 µM],?,SARS PLpro yeast-2=i
COc1ccccc1NC(=S)NNC(=O)c1cc(C)n(C)n1,0.8%,?,SARS PLpro yeast-2=i
CCc1ccc(CNC(=O)CCCn2nc(C)n3ccnc3c2=O)cc1,-15.0%,?,SARS PLpro yeast-2=i
COc1ccc(CNC(=O)CCCc2nnc3n(CCC(C)C)c(=O)c4sccc4n23)cc1,8.1%,·,
COc1cc([N+](=O)[O-])cc(/C=N/NC(=O)C(C)Nc2cccc3ccccc23)c1O (centres undefined),-18.0%,10µM*,SARS PLpro yeast-2=?
CCCOc1ccc(/C=N/Nc2cc(N3CCOCC3)ncn2)c(O)c1,5.8%,5.01µM*,SARS PLpro yeast-2=+
COc1ccccc1C(=O)Nc1cccc2c1CCCC2,2.0%,?,SARS PLpro yeast-2=i
SMILES,Sm TGR block,SARS PLpro yeast-1,others
CC(=O)CSc1nnc(-c2ccncc2)n1C,-24.5%,?,SARS PLpro yeast-2=i
Cc1ccc(C)n1-c1nnc(N2CCC(C(=O)Nc3ccccc3Br)CC2)s1,-27.8%,·,
COc1ccc(CNC(=S)NC2CCCC2)cc1,-2.7%,?,SARS PLpro yeast-2=+
O=C(NNC1CC(=O)N(c2ccccc2)C1=O)c1ccc(COc2ccccc2Cl)o1 (centres undefined),-15.9%,-9.1%,
Cn1cccc1C(=S)N=P(C1CCCCC1)(N1CCOCC1)N1CCOCC1,-22.9%[11.4 µM],2.82µM*,SARS PLpro yeast-2=i
CCN(CCO)C(=O)CC1C(=O)NCCN1Cc1c(F)cccc1Cl (centres undefined),?,0.4%,
Cn1cccc1CNC(=O)Nc1ccccc1,-24.5%,-12.4%,
Cc1sc2nc(CN(C(=O)NC3CCCCC3)C3CCCC3)[nH]c(=O)c2c1C,-5.9%,3.55µM*,SARS PLpro yeast-2=?
CC(=O)Nc1cccc(-c2nnc(-c3ccccc3)o2)c1,1.8%,?,SARS PLpro yeast-2=?
COc1ccc(-c2ccc(NS(=O)(=O)c3ccccc3Cl)cc2)nn1,3.1%,·,
Oc1c(C(Nc2cccc(C(F)(F)F)c2)c2cccnc2)ccc2cccnc12 (centres undefined),0.708µM*,?,SARS PLpro yeast-2=i
O=C1CCCC2=C1C1c3ccccc3C(=O)N1c1ccc(C(=O)c3ccccc3)cc1N2 (centres undefined),1.1%,26.9%,
COc1ccc(C(=O)/C=C/c2cc(C(=O)O)cc3c2OCOC3)c(O)c1,?,1.2%,
C#CCOCCOCCOCCNc1nc(N2CCN(C(=O)CCCCCCCCCCNC(=O)[C@H]([C@@H](C)CC)n3cc(CCCCCN)nn3)CC2)nc(N2CCN(C(=O)CCCCCCCCCCNC(=O)[C@H]([C@@H](C)CC)n3cc(CCCCN=C(N)N)nn3)CC2)n1,?,8.7%,
C#CCOCCOCCOCCNc1nc(N2CCN(C(=O)CCCCCCCCCCNC(=O)[C@H]([C@@H](C)CC)n3cc(CCCCCN)nn3)CC2)nc(N2CCN(C(=O)CCCCCCCCCCNC(=O)[C@H](CO)n3cc(CCCCCN)nn3)CC2)n1,?,-2.4%,
O=C(COC(=O)c1ccc(S(=O)(=O)N2CCCCCC2)cc1)NCc1ccc(F)cc1,-11.3%,?,SARS PLpro yeast-2=+
CC(=O)c1cccc(NC(=O)c2c(C)nn(-c3ccc(F)cc3)c2-n2cccc2)c1,4.2%,·,
